Common to all, as to experiment: NCI-60 one-dose screen, 48 h (100 = growth as untreated, 0 = no growth, -100 = all killed)
The test system of one assay is HT29 colon. The note with it: 10 µM unless noted.
The test system of another assay is SNB-75 CNS. The note with it: 10 µM unless noted.
The subject of the next assay is SNB-19 CNS. Particulars: 10 µM unless noted.
For the next assay, the system named is U251 CNS. The note with it: 10 µM unless noted.
The test system of a further assay is PC-3 prostate. Particulars: 10 µM unless noted.
The next assay relates to SK-MEL-5 melanoma. The note with it: 10 µM unless noted.
For another assay, the system named is UACC-62 melanoma. Particulars: 10 µM unless noted.
The subject of another assay is LOX IMVI melanoma. The note with it: 10 µM unless noted.
In a further assay the test system is SK-MEL-28 melanoma. The note with it: 10 µM.
A further assay deals with SK-MEL-2 melanoma. The note with it: 10 µM unless noted.
For a further assay, the system named is EKVX NSCLC. Particulars: 10 µM unless noted.
For another assay, the system named is SN12C renal. Particulars: 10 µM unless noted.
Another assay deals with UO-31 renal. The note with it: 10 µM unless noted.
The test system of another assay is TK-10 renal. Particulars: 10 µM unless noted.
The next assay deals with ACHN renal. Particulars: 10 µM unless noted.
The test system of the next assay is CAKI-1 renal. Particulars: 10 µM unless noted.
The test system of the next assay is A498 renal. Particulars: 10 µM unless noted.
For another assay, the system named is MOLT-4 leukemia. The note with it: 10 µM unless noted.
A further assay concerns SR leukemia. The note with it: 10 µM unless noted.
The test system of another assay is CCRF-CEM leukemia. The note with it: 10 µM unless noted.

Molecules are shown by their SMILES. About 83,000 compounds went through this panel and 20% of them were active in at least one assay; those are over-represented in the sample as a whole.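 The test compound was applied at a single concentration to cells in 96-well plates for 48 hours, and percent growth was recorded.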 Values without a mark were called inactive. Calls of active or inactive are those of the source. The calls were made as follows: active = growth percent below 10; inactive = the rest.

For `O=C1C(=O)c2c(ccc3ccccc23)-c2ccccc21`, the growth with HT29 colon is 61.5%; with SNB-75 CNS, 26.2%; in the assay on SNB-19 CNS, 18.9%; in the assay on U251 CNS, 1.64% (active); with PC-3 prostate it was 5.79% (active); in the assay with SK-MEL-5 melanoma, -69.9% (active). The growth with UACC-62 melanoma is -25.2% (active); in the assay on LOX IMVI melanoma, -33.2% (active); with SK-MEL-28 melanoma, 3.64% (active); with SK-MEL-2 melanoma it was -68.8% (active); in the assay on EKVX NSCLC, 100%; in the assay with SN12C renal, -38.6% (active). Moreover, the growth in the assay with UO-31 renal was -32.4% (active); in the assay on TK-10 renal it was 14.7%; in the assay on ACHN renal, 1.97% (active); with CAKI-1 renal it was -17% (active); with A498 renal, 108%; in the assay on MOLT-4 leukemia, -31.3% (active). The growth with SR leukemia is 5.07% (active).

In the case of `COC(=O)/C(CCC=C(C)C)=C1\[C@@H](OC(C)=O)C[C@@]2(C)[C@H]1C[C@@H](O)[C@H]1[C@@]3(C)CC[C@H](NC(=O)c4cnccn4)[C@@H](C)[C@@H]3CC[C@@]12C`, the growth was 99% in the assay with HT29 colon; 86.3% in the assay with SNB-75 CNS; 96.5% with SNB-19 CNS; 98.3% in the assay with U251 CNS; 86.2% in the assay on PC-3 prostate; 96.5% with SK-MEL-5 melanoma. Also, the growth in the assay on UACC-62 melanoma is 86.6%; in the assay with LOX IMVI melanoma, 93.5%; with SK-MEL-28 melanoma, 111%; in the assay on SK-MEL-2 melanoma, 118%; in the assay on EKVX NSCLC, 94.1%; with SN12C renal it was 95.7%. Besides, the growth was 85.6% in the assay on UO-31 renal; 117% with TK-10 renal; 101% in the assay with ACHN renal; 92% with CAKI-1 renal; 108% with A498 renal; 103% in the assay on CCRF-CEM leukemia. The growth with MOLT-4 leukemia was 83.9%; with SR leukemia it was 93.5%.

As for `COc1cccc2c(=O)c3c(sc12)c(NCCCNCCO)nc1ccccc13`, the growth with HT29 colon was -43.8% (active); in the assay with SNB-75 CNS, 17.2%; with SNB-19 CNS, 63.6%; with U251 CNS, 14.4%; with PC-3 prostate, 45%; with SK-MEL-5 melanoma, 72.6%. The growth in the assay on UACC-62 melanoma is 77.4%; in the assay with LOX IMVI melanoma, 37.2%; in the assay on SK-MEL-28 melanoma, 81.9%; with SK-MEL-2 melanoma, 94.1%; in the assay with EKVX NSCLC, 53.9%; with SN12C renal, 56.5%. In addition, the growth is 27.4% in the assay with UO-31 renal; 58.6% with TK-10 renal; 33.6% in the assay on ACHN renal; 48.1% in the assay with CAKI-1 renal; 14.5% in the assay on A498 renal; 1.38% (active) in the assay with MOLT-4 leukemia. In the assay on SR leukemia, the growth is 0.0565% (active).

`O=c1c(-c2nc3ccccc3[nH]2)cc2ccccc2n1Cc1cn(Cc2ccc(N3CCOCC3)cc2)nn1`: the growth in the assay with HT29 colon was 56.3%; with SNB-75 CNS it was 5.39% (active); in the assay with SNB-19 CNS, 48%; with U251 CNS, 64.3%; in the assay with PC-3 prostate, 65.9%; with SK-MEL-5 melanoma, 71.9%. The growth with UACC-62 melanoma is 79.2%; in the assay with LOX IMVI melanoma, 78.7%; with SK-MEL-28 melanoma it was 76.2%; in the assay with SK-MEL-2 melanoma, 86.9%; with EKVX NSCLC, 89.7%; in the assay on SN12C renal, 49.7%. Besides, the growth is 74.8% with UO-31 renal; 92.7% with TK-10 renal; 35.7% in the assay on ACHN renal; 77.3% in the assay with CAKI-1 renal; 92.4% with A498 renal; 110% with CCRF-CEM leukemia. For the same compound, the growth was 99% in the assay with MOLT-4 leukemia and 71.7% with SR leukemia.

On to `O=C1/C(=C/c2cccc(O)c2)COc2ccc(O)cc21`, for which the growth with HT29 colon was 72.7%; with SNB-75 CNS, 96.4%; in the assay with SNB-19 CNS, 80%; in the assay on U251 CNS, 29.6%; in the assay on PC-3 prostate it was 72.7%; in the assay with SK-MEL-5 melanoma, 86.9%. The growth was 82.4% in the assay with UACC-62 melanoma; -57.1% (active) in the assay on LOX IMVI melanoma; 102% in the assay with SK-MEL-28 melanoma; 108% in the assay with SK-MEL-2 melanoma; 93.9% with EKVX NSCLC; 73.8% in the assay on SN12C renal. In addition, the growth in the assay on UO-31 renal is 79.6%; in the assay with TK-10 renal, 130%; with ACHN renal it was 67.3%; with CAKI-1 renal, 95.3%; in the assay with A498 renal it was 117%; in the assay on CCRF-CEM leukemia, 8.33% (active). Moreover, the results for the growth in the assay on MOLT-4 leukemia and in the assay on SR leukemia were 33.3% and 10.5%, respectively.

In the case of `CNC(=O)c1cc(Oc2ccc(CC(=O)Nc3cc(C(C)(C)C)cn3C)cc2)ccn1`, the growth in the assay with HT29 colon is 88%; in the assay with SNB-75 CNS, 52.4%; in the assay on SNB-19 CNS, 69.9%; in the assay on U251 CNS it was 88.6%; in the assay with PC-3 prostate, 75.9%; in the assay on SK-MEL-5 melanoma it was 8.83% (active). For the same compound, the growth in the assay with UACC-62 melanoma is 62.9%; in the assay on LOX IMVI melanoma, 67%; with SK-MEL-28 melanoma, 79.8%; in the assay on SK-MEL-2 melanoma, 67.1%; with EKVX NSCLC, 75.6%; in the assay with SN12C renal, 68.5%. Further, the growth with UO-31 renal was 87.4%; in the assay on TK-10 renal it was 108%; with ACHN renal, 66.7%; with CAKI-1 renal, 56%; with A498 renal, 53.9%; with CCRF-CEM leukemia, 74%. Moreover, the growth was 69.6% in the assay on MOLT-4 leukemia and 75.5% in the assay with SR leukemia.

(Values after PubChem BioAssay (NCI).)
